# Assay outcomes deposited in PubChem by several laboratories.
# Hits are enriched below; roughly 1.7% of the tested compounds scored in any of these assays.
# beta cell repl: MIN6 beta-cell proliferation induction | MIN6 cells proliferation, ATPlite luminescence, 48 h; cells starved in 0.2% serum; 100% = growth in 10% serum | proliferation, % at 10 µM | actives 0.29% (n = 330,000) | AID 2380;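 active = compounds whose signal lies at least 3.5 SD above the mean of all wells on their plate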
# CHT allo act: human CHT allosteric activation | Q9GZV3 | CHT-expressing cells, membrane potential dye, choline EC20; active compounds read high; LV-AA mutant CHT in HEK293 cells | B-score at 10 µM | actives 0.49% (n = 310,000);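 active = initial fluorescence not abnormally high and integrated response B-score, plate-corrected, over 3 SD above library mean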
# Target sequence (Q9GZV3 whole entry, looked up): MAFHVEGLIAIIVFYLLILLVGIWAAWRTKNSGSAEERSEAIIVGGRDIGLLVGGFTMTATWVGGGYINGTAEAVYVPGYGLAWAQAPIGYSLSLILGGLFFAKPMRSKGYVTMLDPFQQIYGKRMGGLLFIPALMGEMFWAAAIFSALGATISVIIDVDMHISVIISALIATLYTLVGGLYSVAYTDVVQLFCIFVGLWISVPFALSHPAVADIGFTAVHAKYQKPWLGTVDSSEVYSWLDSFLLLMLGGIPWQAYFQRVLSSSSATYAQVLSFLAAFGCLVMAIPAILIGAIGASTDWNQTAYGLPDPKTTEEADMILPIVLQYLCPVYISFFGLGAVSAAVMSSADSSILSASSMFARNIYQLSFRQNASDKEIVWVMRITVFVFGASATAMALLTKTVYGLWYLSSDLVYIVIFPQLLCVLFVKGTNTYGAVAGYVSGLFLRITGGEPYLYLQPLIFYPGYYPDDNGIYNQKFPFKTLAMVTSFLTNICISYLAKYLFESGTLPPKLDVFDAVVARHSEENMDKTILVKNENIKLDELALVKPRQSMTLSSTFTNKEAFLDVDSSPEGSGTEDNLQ
# CHT inh: inhibits the human high affinity choline transporter; Q9GZV3; CHT-expressing cells, membrane potential dye, choline response; active compounds read low; B-score at 10 µM; actives 0.86% (n = 310,000); AID 488975;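 active = B-score over 3 SD under the library average, and starting fluorescence ratio not unusually high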;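 note: choline stimulus applied at its EC90 after an EC20 pre-addition; B-score computed on integrated fluorescence ratio after choline addition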
# TAG inh: triacylglycerol accumulation inhibition; H9c2 cells, Nile Red lipid (TAG) fluorescence; cells loaded with 200 µM oleic acid; inhibition, % at 12.5 µM; actives 0.66% (n = 230,000); AID 651582;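 active = pattern-corrected inhibition of lipid staining of at least 50% with the nuclear-stain viability signal not falling by more than 50%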
# CHT activ conf: human CHT activation, confirmatory screen. shares compounds with CHT allo act. CHT-expressing cells, membrane potential dye fluorescence (FDSS); % of choline EC20–EC90 response window; HEK293 expressing CHT LV-AA mutant; choline added at its EC20. activation, % at 10 µM. actives 91% (n = 2,500). AID 504833;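 active = primary screen active, with duplicate mean activation above negative control mean plus 3 SD, cut at about 11% in these data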
# HEK293 MP dye: activity in parental HEK293 cells lacking CHT. shares compounds with CHT allo act. membrane potential dye fluorescence (FDSS); measured after EC20 choline addition. ratio readout change at 10 µM, hits read low. actives 62% (n = 2,500);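 active = duplicate-averaged ratio beyond 3 SD from buffer wells, up or down, though filed actives are nearly all decreases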
# A number is an active result; - = inactive; . = no result given.
SMILES,beta cell repl,CHT allo act,CHT inh,TAG inh,CHT activ conf,HEK293 MP dye
CN(C)S(=O)(=O)c1ccc(Cl)c(NC(=O)CSc2nc3ccccc3c(=O)n2CCCN2CCOCC2)c1,-,-,-,.,.,.
CCCCCn1c(CN2CCN(CCO)CC2)nc2c1c(=O)n(C)c(=O)n2C,-,-,-,-,.,.
CCOC(=O)c1ccc2c(c1)n(CC)c(/C=C/N(C)c1ccccc1)[n+]2CC,-,7.4,-,.,44,-63
CCc1ccc(-n2c(O)cnc2Nc2nc(C)cc(C)n2)cc1,-,-,-,-,.,.
O=C(NNc1ccc(Cl)cc1)C1CCC1,-,-,-,-,14.5,-
COc1cc([N+](=O)[O-])ccc1-c1ccc(/C=N\n2cnnc2)o1,-,-,-,.,.,.
COc1ccccc1NC(=O)Nc1nc(C(N)CC(C)C)cs1 (centres undefined),.,.,.,-,.,.
CN(CC(=O)Nc1ccc(Cl)cc1)C(=O)CNC(=O)c1cccs1,-,.,.,-,.,.
CN(Cc1cccc(F)c1)C(=O)c1ccccc1Sc1ccccc1C#N,-,7.2,-,-,31,-
CCN(CC)C(=O)C1CCN(Cc2cn(C)nc2-c2ccc(Oc3ccccc3)cc2)CC1,-,-,-,-,-,-
CCCc1cc(=O)oc2cc(OC(C)C(=O)NCCCn3ccnc3)ccc12 (centres undefined),-,-,-,.,.,.
Cc1ccc(CC(=O)NCCCc2ccccc2)cc1,-,-,-,-,.,.
COc1cccc(C(=O)O)c1OS(=O)(=O)c1ccc(C)cc1,.,.,.,-,.,.
CC(C)CCn1c(Oc2ccc(Cl)cc2)nc2c1c(=O)n(C)c(=O)n2C,-,-,-,-,24.7,-
Cn1cccc/c1=N\c1cccc[n+]1C,-,-,-,-,67.3,-55.7
CC(=O)c1cc(C#N)c(NCCCN(C)C)nc1C,-,-,-,-,54,-32
CCCOP(=O)(c1ccc(N(C)C)cc1)C(O)c1ccc(N(C)C)cc1 (centres undefined),-,-,-,.,.,.
O=C(O)c1cccc(NC(=O)c2ccc3c(c2)C(=O)N(C2CCCCC2)C3=O)c1,-,-,-,-,.,.
COc1ccc(F)cc1-c1cc(C(=O)NC2CCCCC2)[nH]n1,.,.,.,-,.,.
O=C(NCc1cccnc1)c1cccn2c(=O)c3sccc3nc12,-,7.8,-,-,54,-53
Cc1cc(Br)ccc1NC(=O)CNC(=O)CN(C)C1CCS(=O)(=O)C1 (centres undefined),-,.,.,-,.,.
Cc1ccc(N2C(=O)N(CC(=O)Nc3cc(Cl)ccc3C)C(=O)C2C)cc1 (centres undefined),-,-,-,-,.,.
CCN(CC)CCNC(=S)Nc1ccc2nc(N3CCN(C)CC3)cc(C)c2c1,-,-,-,.,45,-24
O=C(NC1CCCC1)C(c1ccsc1)N(Cc1ccccc1)C(=O)Cc1cccs1 (centres undefined),-,6.9,-,.,43,-
ON1C(c2ccc(Cl)cc2Cl)N(O)[C@H]2CCCC[C@H]21 (some centres undefined),-,-,-,.,.,.
SMILES,beta cell repl,CHT allo act,CHT inh,TAG inh,CHT activ conf,HEK293 MP dye
CCOC(=O)C1CCN(c2c(NCc3ccc(C(=O)NC4CCCC4)cc3)c(=O)c2=O)CC1,-,-,-,-,.,.
N=C(N)SCCc1cccc(CCSC(=N)N)c1,-,9.04,-,-,42.6,-45.5
CS(=O)(=O)c1ccc(C(=O)OCC(=O)NC23CC4CC(CC(C4)C2)C3)cc1[N+](=O)[O-],-,-,-,.,.,.
Cn1ccnc1-c1ccc(-c2nccn2C)cc1,-,9.99,-,.,63.7,-76.4
O=[N+]([O-])c1ccc(C[n+]2cccc3ccc4cccnc4c32)cc1,-,-,-,-,.,.
Cc1cc(N2CCOCC2)nc2ccc(NC(=S)NCCN(C)C)cc12,-,-,-,.,45,-33
O=C(Nc1ccc(F)cc1)C1C(c2ccccc2)C1(Cl)Cl (centres undefined),-,-,-,.,.,.
Nc1c(-c2cccc([N+](=O)[O-])c2)nc2ccccn12,-,-,-,.,53,-50
CCCCNC(=O)CCC(=O)Nc1ccc2nc(N3CCC(C)CC3)cc(C)c2c1,-,-,-,-,38,-35
CC1(C(=O)NS(=O)(=O)c2ccccc2)CCN1C(=O)CC1CCCCC1 (centres undefined),.,.,.,-,.,.
Cc1nnc(SC(C)C(=O)Nc2ccc(N3CCOCC3)cc2)n1Cc1ccccc1 (centres undefined),-,.,.,-,.,.
C[C@@H]1C=CC(=O)O[C@@H]1c1ccc(Cl)cc1,-,-,-,.,.,.
Cc1ccc(C(CCNC(C)c2cccs2)c2ccco2)cc1 (centres undefined),-,-,-,-,12,-
O=C(Nc1cccc(S(=O)(=O)N2CCCCCC2)c1)C1CC(=O)N(c2ccc3c(c2)OCCO3)C1 (centres undefined),-,-,-,-,.,.
Cc1cc(N2CCOCC2)nc2ccc(NC(=S)NCCC(C)C)cc12,-,-,-,.,19,-25
CN1CCN(C(=O)CSc2nc(-c3ccncc3)ccc2C#N)CC1,-,8.05,-,-,44.2,-36.6
COc1ccc(C2Nc3ccccc3C(=O)N2c2ccc(C)cc2)cc1Cn1nnc2ccccc21 (centres undefined),-,-,-,.,10,-
COc1cc(C(=O)OCCCN2CCCN(CCCOC(=O)c3cc(OC)c(OC)c(OC)c3)CC2)cc(OC)c1OC,-,9.1,-,-,44,-31
CN1CCN(c2nc(-c3cccs3)nc3ccccc23)CC1,-,-,-,.,39,-65
N#Cc1c(N)sc2c1CCN(CCc1ccccc1)C2,-,-,-,-,30,-41
O=C(CN(C(=O)c1csnn1)c1ccc(Cl)cc1)NCc1ccc2c(c1)OCO2,-,-,-,.,.,.
COc1ccc2[nH]c(C(=O)O)c(NS(=O)(=O)c3ccc(C)cc3C)c2c1,-,-,-,.,.,.
Cc1ccc(S(=O)(=O)N2CCN(C(=O)Cc3c(F)cccc3Cl)CC2)cc1,-,-,-,-,.,.
COc1ccc(OC)c(S(=O)(=O)N/N=C\c2cn(CC(N)=O)c3ccccc23)c1,-,-,-,-,.,.
N#C/C(=C\c1c(N2CCOCC2)nc2ccccn2c1=O)C(=O)NC1CCS(=O)(=O)C1 (centres undefined),-,9.6,-,-,10,-54
SMILES,beta cell repl,CHT allo act,CHT inh,TAG inh,CHT activ conf,HEK293 MP dye
CN1CCN(Cc2nc3c(c(=O)n(C)c(=O)n3C)n2CCCc2ccccc2)CC1,-,7.99,-,-,48.0,-36.3
Cc1oc(-c2cccs2)cc1C(=O)N1CCCC(C)(C(=O)O)C1 (centres undefined),.,.,.,-,.,.
CCCc1n(CC)c2ccccc2[n+]1CC(O)COC1CCCCC1 (centres undefined),-,7,-,-,40,-
O=C(NNc1cc(Cl)cc(Cl)c1)C1CCC1,-,-,-,-,.,.
Cc1cc(N2CCN(C)CC2)nc2ccc(NC(=O)c3ccc(Br)o3)cc12,-,-,-,-,44,-30
Cc1ccnc(NC(=O)CCC2CCCCC2)c1,-,-,-,-,27,-
CCOc1ccccc1NC(=O)NC1CCN(CC(=O)Nc2ccc3c(c2)OCCO3)CC1,-,-,-,-,.,.
